# Screening results from PubChem.
# Most compounds without a hit are left out; they make up all but 19% or so of the library.
# DT40 TDP1 CPT: qHTS for Inhibitors of human tyrosyl-DNA phosphodiesterase 1 (TDP1): qHTS in cells in presence of CPT; 420,000 tested, 12% active; chicken DT40 Tdp1-/-;hTDP1 cells + 20 nM CPT, ATP luminescence, 48 h; AID 686979, 2013; Potency, µM (highest dose often 46.2 µM), for the others: at the top dose activity change, negative = growth inhibition, actives largely listed as inhibitors; also: potency is read from the fitted curve at half-maximal effect; % is scaled to controls: 0 for no effect and ±100 for the full control effect; nearly all actives have a fitted effect of over 55% in size
#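 Chicken DT40 Tdp1-/- cells complemented with human TDP1, 400 cells/well, exposed to compounds plus 20 nM camptothecin for at least 48 h at 37 C; viability read as ATP content by CellTiter-Glo luminescence.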
# IL-1B inflam inh: qHTS for Inhibitors of Inflammasome Signaling: IL-1-beta AlphaLISA Primary Screen; activity change, % at 57.5 µM; THP-1 LPS/ATP IL-1B secretion, AlphaLISA, 16 h; active compounds read low; 360,000 tested, 4.7% active; in the data active = activity change below about -50%; inconclusive = mostly about -30% to -49%; also: % is scaled to controls: 0 for no effect and ±100 for the full control effect
#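 Secreted IL-1B measured by AlphaLISA bead assay after 16 h compound exposure of THP-1 cells; compounds (final up to 57.5 uM) added 1 h before LPS (250 ng/mL) and ATP (1.25 mM) stimulation; lower signal means less secretion.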
# TDP1 cell noCPT: qHTS for Inhibitors of human tyrosyl-DNA phosphodiesterase 1 (TDP1): qHTS in cells in absence of CPT. DT40 Tdp1-/- hTDP1 cells, no CPT, ATP luminescence, 48 h. Potency, µM (highest dose often 46.2 µM), for inactives: at the highest dose activity change, negative = growth inhibition, actives largely listed as inhibitors. 420,000 tested, 15% active. AID 686978, 2013; also: potency is read from the fitted curve at half-maximal effect; % is scaled to controls: 0 for no effect and ±100 for the full control effect; nearly all actives have a fitted effect of over 55% in size
#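 Seeded 400 DT40-hTDP1 cells/well (vehicle DMSO, no 20 nM CPT); pinned compounds; ≥48 hr at 37 °C; CellTiter-Glo luminescence as viability measure.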
# S-ASM inh: Inhibitors of Secretory Acid Sphingomyelinase (S-ASM): qHTS; Sphingomyelin phosphodiesterase (Homo sapiens), P17405; placental ASM, HMU-PC fluorogenic substrate, 60 min; Potency, µM (titrated, usually from 57.5 µM), inactives show at the top dose activity change, negative = inhibition, hits mostly inhibitors; 340,000 tested, 0.006% active; AID 504937, 2011; also: potency is read from the fitted curve at half-maximal effect
# Target sequence (P17405 47-631 limits assumed): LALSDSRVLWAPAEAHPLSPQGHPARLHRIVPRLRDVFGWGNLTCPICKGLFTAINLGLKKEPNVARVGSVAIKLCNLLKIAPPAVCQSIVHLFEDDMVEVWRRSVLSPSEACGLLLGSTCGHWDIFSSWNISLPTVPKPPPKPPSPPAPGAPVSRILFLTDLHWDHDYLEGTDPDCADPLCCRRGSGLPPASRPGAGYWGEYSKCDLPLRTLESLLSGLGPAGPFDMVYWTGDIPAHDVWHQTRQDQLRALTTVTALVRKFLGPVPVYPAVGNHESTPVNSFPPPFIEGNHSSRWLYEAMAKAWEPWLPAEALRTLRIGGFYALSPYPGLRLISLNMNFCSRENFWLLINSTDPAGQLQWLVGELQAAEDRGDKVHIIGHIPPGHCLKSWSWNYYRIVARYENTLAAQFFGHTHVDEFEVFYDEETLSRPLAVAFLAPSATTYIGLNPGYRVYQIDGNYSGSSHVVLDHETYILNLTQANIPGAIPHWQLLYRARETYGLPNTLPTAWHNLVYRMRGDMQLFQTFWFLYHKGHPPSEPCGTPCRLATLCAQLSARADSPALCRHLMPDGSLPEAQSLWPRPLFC
#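 Steps: dispense placental human ASM, pin compound, wait 10 min at room temperature, add HMU-PC0 substrate at 9 uM final, incubate 60 min at 37 °C, add stop solution raising pH to 10, read fluorescence.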
# TGFb SMAD3 inh: qHTS for Inhibitors of TGF-b; HepG2 CAGA-GFP TGF-b/SMAD3 reporter, GFP fluorescence, 18 h; TGF-beta stimulated, 500 pg/mL final; Potency, µM (highest dose often 46.1 µM), inactives show at the highest dose activity, negative = inhibition, hits mostly inhibitors; 410,000 tested, 1.2% active; AID 588855, 2011; also: potency is read from the fitted curve at half-maximal effect; % is scaled to controls: 0 for no effect and ±100 for the full control effect; nearly all actives have a fitted effect of over 65% in size
#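 Using HEPG2 CAGA-GFP reporter cells at 1000 cells/well, we pinned test compounds, stimulated with recombinant TGF-beta (500 pg/mL final) and measured total well GFP after 18 h.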
# HepG2 viability: qHTS for Inhibitors of TGF-b: Cytotox Counterscreen; Potency, µM (series often up to 46.1 µM), without a hit: at the top dose activity change, negative = cytotoxicity, actives largely listed as cytotoxic; AID 588856, 2011; HepG2 CAGA-GFP viability, ATP luminescence, 18 h; 410,000 tested, 0.76% active; also: potency is read from the fitted curve at half-maximal effect
#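 CellTiter-Glo luminescence gave cytotoxicity after 18 hours at 37 degrees C. The cells were HepG2 CAGA-GFP in 1% FBS DMEM, stimulated with 500 pg/mL TGF-beta after compound addition. %Activity was normalised to no-cell wells (complete cell-killing) and DMSO (no toxicity), and curves were fitted and classified.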
# The depositor's hits bear a star; ? = inconclusive; / = no result given. Unless noted, calls follow the shape of the dose curve; as a rule, active = well fitted curve in the direction sought with a large enough effect; inconclusive = small, poorly fitted or top-dose-only effect, or another doubt; inactive = no such curve, though single readings can be large; an effect the other way counts as inactive or inconclusive.
SMILES,DT40 TDP1 CPT,IL-1B inflam inh,TDP1 cell noCPT,S-ASM inh,TGFb SMAD3 inh,HepG2 viability
C[C@@H]1COC(=O)[C@@H](Cc2ccc(F)cc2)C/C=C\C[C@@H](CC(=O)NCCO)C(=O)N1,1%,41,7%,5%,-9%,-3%
CCOC(=O)C1CCN(C(=O)C2(NC(=O)Nc3ccc(F)cc3F)CCCCC2)CC1,5%,-128*,-9%,10%,?,3%
COc1ccc(Nc2c(-c3ccsc3)nc3nc(C)cc(C)n23)cc1,?,/,?,/,?,-22%
CCN(CC(=O)Nc1ccc(OC)c(OC)c1)CC(=O)Nc1ccccc1C(F)(F)F,?,-11,?,1%,-11%,-12%
COC(=O)c1[nH]c2ccc(F)cc2c1NC(=O)CCN1CCN(Cc2ccc3c(c2)OCO3)CC1,16µM*,-1,21µM*,2%,-3%,-21%
CCCNC(=O)C12CCC(C)(c3nc4cc(C)c(C)cc4nc31)C2(C)C (stereo not drawn),18µM*,-10,23µM*,39%,-6%,-35%
CC(C)c1ccc(CCNC(=O)CCNS(=O)(=O)c2ccc(Br)cc2)cc1,-30%,14,-17%,1%,-18%,-24%
O=C1c2ccccc2C(Nc2cccnc2)N1Cc1ccccc1Cl (stereo not drawn),?,32,21µM*,4%,?,-7%
Cc1cc(C)c(C2=CC(=O)C[C@H](c3ccc4c(c3)OCO4)C2)c(C)c1,18µM*,8,?,-4%,?,-39%
Cc1csc2c(N3CCN(C(=S)Nc4ccc(F)cc4F)CC3)ncnc12,?,-30,?,-4%,-19%,3%
CSc1ccc(CN(C)Cc2cc(=O)oc3c(C)c(C)ccc23)cc1,21µM*,24,?,-15%,?,-2%
CCN(c1cccc(C)c1)S(=O)(=O)c1ccc2c(c1)CCCN2C(C)=O,-28%,-19,?,-2%,0%,-8%
CCc1cc2c(=O)n(CCC(C)C)c(=S)[nH]c2s1,?,100,?,2%,?,-25%
CC(=O)Nc1cccc(-c2ccnc3c2CC(C)(C(=O)Nc2cccnc2)O3)c1 (stereo not drawn),-28%,28,-29%,/,5%,-17%
CCc1ccc(N(CC(=O)NC(C)(C)C)C(=O)CCC(=O)Nc2ccccn2)cc1,-19%,-1,18%,2%,2%,8%
COc1ccc2c3n(nc2c1)CCN=C3c1ccc(C)cc1,16µM*,5,?,2%,2%,-10%
Cc1ccc(OCC(O)CN2CCN(c3ccccn3)CC2)c(C)c1 (stereo not drawn),2%,-2,-7%,2%,25%,2%
CN1[C@@H]2CC[C@H]1CC(NC(=O)n1c(=O)[nH]c3ccccc31)C2 (stereo partly drawn),1%,/,-4%,/,/,/
CC1=C([N+](=O)[O-])C(c2ccc(Cl)cc2)NC(=O)N1C (stereo not drawn),6.5µM*,34,5.8µM*,-2%,0%,-20%
Cc1[nH]c2ccc(-c3nnc(SCC(=O)NCc4ccco4)n3Cc3ccccc3)cc2c1C,?,0,23µM*,-11%,?,-5%
CCOc1ccccc1N1CCN(C(=O)NCc2ccc(Cl)cc2)CC1,-26%,-63*,?,1%,-4%,-23%
COc1cccc(N2C(=O)Nc3ccc(Br)cc3C2(O)C(=O)NCCCN(C)C)c1 (stereo not drawn),20%,21,21%,6%,9%,0%
